Only some compounds are listed: those with a hit (about 1.5% of all), similar ones and a draw of the others.
NPSR antagonist = qHTS Assay for Antagonists of the Neuropeptide S Receptor: cAMP Signal Transduction; CHO-NPSR cells, cAMP TR-FRET, antagonist mode; Potency, µM (top dose mostly 38.3 µM), hits mostly inhibitors; hit rate 1% among 220,000; note: nearly all actives have a fitted effect of over 50% in size
Target sequence (Q6W5P4 whole entry, looked up): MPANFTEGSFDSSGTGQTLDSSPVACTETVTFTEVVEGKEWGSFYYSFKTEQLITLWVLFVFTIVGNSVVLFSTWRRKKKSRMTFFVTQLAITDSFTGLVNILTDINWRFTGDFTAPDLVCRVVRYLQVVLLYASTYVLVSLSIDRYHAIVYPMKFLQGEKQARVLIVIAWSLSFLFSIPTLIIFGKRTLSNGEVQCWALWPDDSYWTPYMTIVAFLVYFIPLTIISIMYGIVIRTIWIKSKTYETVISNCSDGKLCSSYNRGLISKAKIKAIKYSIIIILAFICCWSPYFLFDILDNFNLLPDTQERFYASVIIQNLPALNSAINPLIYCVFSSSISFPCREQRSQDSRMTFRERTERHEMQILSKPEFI
Epigenetic reg = Quantitative High-Throughput Screen for Regulators of Epigenetic Control; Potency, µM (doses to about 53.9 µM), hits mostly activators; murine LDR cells, GFP reporter derepression, 30 h; hit rate 0.2% among 280,000; note: nearly all actives have a fitted effect of over 60% in size
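GFP-positive cell count by laser-scanning cytometry (objects 20–120 um) after 30 h, 37 C compound exposure of murine LDR cells; reporter is CMV-GFP integrated at a silenced locus, inducible by HDAC or DNMT inhibitors.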
HTT ATP protect = qHTS Multiplex Assay to Identify Dual Action Probes in a Cell Model of Huntington: Cytoprotection (ATP). Potency, µM (doses to about 56.4 µM), most hits filed as activators. hit rate 0.14% among 230,000. PC12 HTT-Q103 induced, cytoprotection, ATP luminescence, 40 h; note: nearly all actives have a fitted effect of over 45% in size
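Compounds added alongside 100 nM tebufenozide, which induces toxic Q103 huntingtin exon 1-GFP in stable PC12 cells; surviving cells quantified by luminescent ATP measurement. Medium: phenol red-free DMEM, 5% equine and 5% calf serum.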
LMNA splice mod = qHTS Assay for Modulators of Lamin A Splicing. HeLa LMNA splicing GFP/RFP minigene ratio, 48 h. Potency, µM (top dose mostly 46.1 µM), actives largely listed as inhibitors. hit rate 0.01% among 200,000. AID 1487, 2009; active = well fitted inhibition curve with a large enough effect in the signal ratio, with a control signal flat, not every such curve was filed as active; inconclusive = small, poorly fitted or top-dose-only effect, or effect the other way, or a change in a side signal; the % refers to the signal ratio
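S3 HeLa stable clones carrying a lamin A-EGFP splicing minigene plus DsRed2 were seeded at 600 cells/well in Opti-MEM with 2% FBS, pin-dosed and incubated 48 h at 37°C. Acumen cytometry (488 nm) gave the GFP/RFP total-intensity ratio.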
HttQ103 aggreg = qHTS Multiplex Assay to Identify Dual Action Probes in a Cell Model of Huntington: Aggregate Formation (GFP); hit rate 1.1% among 220,000; Potency, µM (series often up to 46.1 µM), most hits filed as inhibitors; PC12 HttQ103-GFP aggregates, Acumen cytometry, 40 h; AID 1688, 2009; note: nearly all actives have a fitted effect of over 60% in size
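Quantitative HTS on tebufenozide-induced (100 nM) PC12 cells stably expressing polyQ103 Huntingtin exon 1–GFP. Reduction of bright GFP aggregates, detected by laser scanning cytometry after lysis, identified actives across the titration.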
Large screens that a line does not name were inactive. Unless noted, calls come from the whole dose curve; as a rule, active = well fitted curve in the direction sought with a large enough effect; inconclusive = small, poorly fitted or top-dose-only effect, or another doubt; inactive = no such curve, though single readings can be large; an effect the other way counts as inactive or inconclusive.

Cc1onc(-c2ccccc2Cl)c1C(=O)N(C)C1CCCCC1	LMNA splice mod inconclusive, HttQ103 aggreg 14.1µM
Cc1ccc(S(=O)(=O)Nc2nc3ccccc3nc2NCC2CCCO2)cc1C (configuration not stated)	none (no result: LMNA splice mod)
Cc1ccc(C(C)C)cc1NC(=O)Nc1ccc([N+](=O)[O-])cc1	NPSR antagonist 10µM (no result: LMNA splice mod)
CC(C)CC(=O)NC(c1cccs1)c1ccc2cccnc2c1O (configuration not stated)	none
CCC1OC(=O)C(C)[C@@H](O[C@H]2C[C@@](C)(OC)C(O)C(C)O2)C(C)[C@@H](O[C@@H]2OC(C)CC(N(C)C)C2O)[C@@](C)(O)CC(C)CN(C)C(C)C(O)[C@]1(C)O (some centres not stated)	HTT ATP protect inconclusive (no result: NPSR antagonist, LMNA splice mod, HttQ103 aggreg)
O=C(Oc1c(CN2CCOCC2)cc(Cl)c2cccnc12)c1ccccc1Cl	NPSR antagonist 7.9µM, Epigenetic reg inconclusive, LMNA splice mod inconclusive, HttQ103 aggreg inconclusive
COc1ccc(CN2C(=O)/C(=C/c3ccc(-c4ccc(Cl)c(C(=O)O)c4)o3)SC2=S)cc1	NPSR antagonist 6.3µM (no result: LMNA splice mod)
COc1cccc(N2CCN(C(=O)C3CCC(CNS(=O)(=O)c4ccc(Br)s4)CC3)CC2)c1 (configuration not stated)	none (no result: NPSR antagonist, HTT ATP protect, LMNA splice mod, HttQ103 aggreg)
O=C(C(Sc1ccccc1)c1ccccc1)N1CCN(c2ccccc2F)CC1 (configuration not stated)	NPSR antagonist inconclusive, LMNA splice mod inconclusive, HttQ103 aggreg 10µM
CCn1nc([N+](=O)[O-])c(C(C#N)c2nc3ccccc3n2C)c(Cl)c1=O (configuration not stated)	LMNA splice mod inconclusive
O=C(N/N=C/c1sc2ccccc2c1O)c1cccc2ccccc12	LMNA splice mod inconclusive, HttQ103 aggreg 1.4µM
O=C1c2ccsc2SCCN1Cc1c(Cl)cccc1Cl	NPSR antagonist inconclusive, HttQ103 aggreg 22.4µM
Cc1cc2nc(-c3cccc(NC(=O)C(C)C)c3C)oc2cc1C	none (no result: NPSR antagonist, HTT ATP protect, HttQ103 aggreg)
COc1ccc(C(NC(C)=O)c2cc(Cl)c3cccnc3c2O)cc1OC (configuration not stated)	HttQ103 aggreg inconclusive (no result: LMNA splice mod)
COC(=O)c1ccc(C(NC(=O)OCc2ccccc2)/C(C)=C/[C@@H](C)C(=O)NCCc2c[nH]c3ccc(OC)cc23)cc1 (some centres not stated)	none (no result: NPSR antagonist, LMNA splice mod, HttQ103 aggreg)
O=c1oc2cc(O)c(Cl)cc2c2ccccc12	NPSR antagonist 7.9µM, LMNA splice mod inconclusive
CCN(CC)Cc1c(O)ccc2c([N+](=O)[O-])c(C)n(-c3ccc(OC)cc3)c12	LMNA splice mod inconclusive, HttQ103 aggreg 5µM
CCC(=O)N1c2ccccc2CC1C(=O)NCCc1ccc(OC)cc1OC (configuration not stated)	none (no result: NPSR antagonist, HTT ATP protect, HttQ103 aggreg)
COc1ccc(-n2c(SCC(=O)NCc3ccc(F)cc3)nc3c([nH]c4ccccc43)c2=O)cc1	none (no result: NPSR antagonist, HTT ATP protect, HttQ103 aggreg)
O=C(O)CCCN1C(=O)/C(=C/c2cn(-c3ccccc3)nc2-c2cccs2)SC1=S	NPSR antagonist 3.16µM, HttQ103 aggreg inconclusive (no result: LMNA splice mod)
CCCn1nc([N+](=O)[O-])c(C(C#N)c2nc3ccccc3s2)c(Cl)c1=O (configuration not stated)	NPSR antagonist 10µM, HTT ATP protect 13µM, LMNA splice mod inconclusive (no result: HttQ103 aggreg)
CCOc1ccccc1NC(=O)CCNS(=O)(=O)c1ccc2c(c1)CCN2C(=O)C1CC1	none (no result: NPSR antagonist, HTT ATP protect, HttQ103 aggreg)
Nc1[nH]n2c(=O)cc(-c3ccccc3)nc2c1N=Nc1ccc(S(N)(=O)=O)cc1	none
c1ccc2c(c1)CCN(c1ncnc3c1[nH]c1ccccc13)C2	NPSR antagonist inconclusive, LMNA splice mod inconclusive, HttQ103 aggreg 11µM
COc1cccc(CNC(=O)c2ccc3nc(-c4ccc(F)cc4)c(-c4ccc(F)cc4)nc3c2)c1	LMNA splice mod inconclusive (no result: NPSR antagonist, HTT ATP protect, HttQ103 aggreg)
CCCCC(=O)NC(c1ccccc1OC)c1ccc2cccnc2c1O (configuration not stated)	Epigenetic reg 3.5µM (no result: LMNA splice mod)
CN(C)CCNC(=O)/C(=C/c1ccc(-c2ccc(Cl)cc2Cl)o1)NC(=O)c1ccccc1	NPSR antagonist inconclusive, LMNA splice mod inconclusive, HttQ103 aggreg 35µM (no result: HTT ATP protect)
Oc1c(Cl)cc(Cl)c2cccnc12	Epigenetic reg inconclusive, LMNA splice mod inconclusive, HttQ103 aggreg 8.9µM
Cc1cc(C)c(C)c(S(=O)(=O)NCCC(=O)O)c1C	none (no result: NPSR antagonist, HTT ATP protect, LMNA splice mod, HttQ103 aggreg)
CC(C)(C)CC(=O)NCC(c1ccc2c(c1)OCO2)N1CCOCC1 (configuration not stated)	none (no result: NPSR antagonist, HTT ATP protect, HttQ103 aggreg)
COc1ccc(Oc2nc3c(c(=O)n(C)c(=O)n3C)n2Cc2ccccc2)cc1	none
COc1ccc(NC(=S)N(CCCN2CCOCC2)Cc2cn(C)c3ccccc23)cc1	LMNA splice mod inconclusive, HttQ103 aggreg inconclusive
O=C(NCc1ccco1)c1ccccc1NS(=O)(=O)c1ccc(Br)s1	HttQ103 aggreg 18µM
Cc1ccc(NC(=S)NNc2ncc(C(F)(F)F)cc2Cl)c(C)c1	LMNA splice mod inconclusive, HttQ103 aggreg inconclusive
Cc1ccc2nc(-c3cccnc3)cc(C(=O)N3CCN(c4ccc([N+](=O)[O-])cc4)CC3)c2c1	NPSR antagonist 5µM
CN(c1ccccc1)S(=O)(=O)c1ccc(NC(=O)c2ccc(-c3ccccc3)cc2)cc1	HttQ103 aggreg 13µM
O=C(c1cc(-c2cccnc2)nc2ccc(Br)cc12)N1CCN(c2ncccn2)CC1	NPSR antagonist inconclusive
CCCN1C(=O)/C(=C/c2c(N3CCNC(=O)C3CC(=O)OC)nc3c(C)cccn3c2=O)SC1=S (configuration not stated)	NPSR antagonist inconclusive, Epigenetic reg 14µM (no result: LMNA splice mod)
CCN(CC)Cc1c(O)ccc2occ(C(=O)c3ccc(OC)cc3)c12	none
CN(C)CC(O)Cn1c2ccc(Br)cc2c2cc(Br)ccc21 (configuration not stated)	none (no result: NPSR antagonist, LMNA splice mod, HttQ103 aggreg)
Cc1cc2sc3ccccc3c(=O)c2c(C)c1O	none (no result: LMNA splice mod)
CC(C)NS(=O)(=O)c1ccc2nc(NC(=O)c3cncc(Br)c3)sc2c1	none (no result: NPSR antagonist, HTT ATP protect, HttQ103 aggreg)
Cc1ccc(OCC(=O)N2CCN(C(=O)c3ccncc3)CC2)cc1	HttQ103 aggreg 0.028µM (no result: HTT ATP protect, LMNA splice mod)
CCCCC(=O)NC(c1ccc(OC)c(OC)c1)c1c(O)ccc2ccccc12 (configuration not stated)	NPSR antagonist inconclusive
N#Cc1c(-c2ccco2)nc(SCC(=O)Nc2ccc(S(N)(=O)=O)cc2)[nH]c1=O	HTT ATP protect inconclusive
COCCCNC1=C(Cl)C(=O)c2ccccc2C1=O	NPSR antagonist inconclusive (no result: LMNA splice mod)
COc1ccc(CCNC(=O)c2cc(C)nc3c2c(C)nn3-c2ccccc2)cc1OC	none (no result: NPSR antagonist, HTT ATP protect, HttQ103 aggreg)
